# Rows were chosen to be rich in hits. Some 7.3% of all compounds tested hit in one or more screens of this group.
# ELG1 genotox: qHTS screen for small molecules that induce genotoxicity in human embryonic kidney (HEK293T) cells expressing luciferase-tagged ELG1. HEK293T ELG1-luciferase reporter, luminescence, 16 h. Potency, µM (doses to about 46 µM), for inactives: at the top dose activity change, positive = activation, actives largely listed as activators. 330,000 tested, 1.3% active. AID 504466, 2011; further: % of control where 0% means no effect; nearly all actives have a fitted effect of over 60% in size
#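 DMSO vehicle served as control against compound-treated ELG1-luciferase HEK293T cells; exposure lasted 16 hr at 37 °C and 5% CO2, followed by ONE-Glo luminescence detection after 30 min.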
# Rab9 promoter act: qHTS Assay for Rab9 Promoter Activators | Huh7 Rab9 promoter-luciferase reporter, luminescence, 24 h | AID 485297, 2010 | Potency, µM (highest dose often 9.22 µM), without a hit: at the highest dose activation, negative = inhibition, actives largely listed as activators | 320,000 tested, 2.8% active; further: % of control where 0% means no effect; nearly all actives have a fitted effect of over 60% in size
#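 Huh7 reporter line, Rab9 promoter upstream of luciferase. Compound exposure 24 h at 37 °C in reduced-serum medium with 10% FBS. Read-out: luminescence.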
# FLuc counter: qHTS profiling assay for firefly luciferase inhibitor/activator using purifed enzyme and Km concentrations of substrates (counterscreen for miR-21 project). purified FLuc, Km substrates, luminescence inhibition. Potency, µM (top dose mostly 57.5 µM), inactives show at the highest dose activity change, negative = inhibition, hits mostly inhibitors. 360,000 tested, 6.9% active;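 further: plate controls were vehicle for no effect and reference inhibitor for full effect; nearly all actives have a fitted effect of over 55% in size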
# Target sequence (P08659 whole entry, looked up): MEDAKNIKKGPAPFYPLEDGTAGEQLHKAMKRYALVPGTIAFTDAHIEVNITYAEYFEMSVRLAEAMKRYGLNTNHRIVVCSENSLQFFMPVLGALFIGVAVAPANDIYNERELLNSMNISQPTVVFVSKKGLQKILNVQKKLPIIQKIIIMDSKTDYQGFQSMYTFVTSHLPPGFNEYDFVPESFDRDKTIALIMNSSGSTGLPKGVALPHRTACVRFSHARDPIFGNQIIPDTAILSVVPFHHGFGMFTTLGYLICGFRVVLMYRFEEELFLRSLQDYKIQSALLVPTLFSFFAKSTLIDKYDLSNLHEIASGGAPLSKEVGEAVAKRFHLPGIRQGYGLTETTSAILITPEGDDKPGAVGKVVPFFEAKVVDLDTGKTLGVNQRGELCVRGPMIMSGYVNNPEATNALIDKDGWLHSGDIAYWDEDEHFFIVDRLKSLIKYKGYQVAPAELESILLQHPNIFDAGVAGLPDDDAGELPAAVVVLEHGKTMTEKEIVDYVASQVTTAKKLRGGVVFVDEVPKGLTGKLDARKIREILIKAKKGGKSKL
#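 Biochemical qHTS of compounds, final roughly 60 µM downward over six points, against 10 nM purified firefly luciferase using Km concentrations of substrates (10 uM D-luciferin, 10 uM ATP) in Tris acetate pH 7.5 buffer; luminescence output.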
# uPA generation: qHTS for Inhibitors of Cell Surface uPA Generation | AID 540303, 2011 | 330,000 tested, 0.31% active | Potency, µM (highest dose often 38.3 µM), without a hit: top-dose activity change, negative = inhibition, most hits filed as inhibitors | cell surface uPA generation assay, qHTS; active means well fitted inhibition curve with a large enough effect; inconclusive means small, poorly fitted or top-dose-only effect; inactive means no such curve, though single readings can be large or run the other way; tested in mouse RAW 264.7 cells; further: on the % scale 0 is the no-effect control and ±100 the full control effect; nearly all actives have a fitted effect of over 55% in size
# NPC1 promoter act: qHTS Assay for NPC1 Promoter Activators. Huh7 NPC1 promoter luciferase reporter, 24 h. Potency, µM (doses to about 9.22 µM), for inactives: top-dose activation, actives largely listed as activators. 320,000 tested, 2.4% active; further: % of control where 0% means no effect; nearly all actives have a fitted effect of over 60% in size
#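 Stably transfected Huh7 (NPC1 promoter→luciferase), 1500 cells/well in Opti-MEM + 10% FBS, 2 h settle, then compound 24 h at 37 °C. Luminescence after 10 min with Amplite reagent.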
# SMN2 splice up: qHTS Assay for Enhancers of SMN2 Splice Variant Expression. HEK293 SMN2-luciferase splicing reporter, luminescence, 30-36 h. Potency, µM (highest dose often 46.1 µM), for the others: top-dose activity change, positive = activation, hits mostly activators. 210,000 tested, 2.8% active; further: % of control where 0% means no effect; nearly all actives have a fitted effect of over 55% in size
#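 HEK293 cells carry an SMN2 […]–luciferase reporter in which exon 7 inclusion puts luciferase in frame. Cells were plated 10-12 h before compound addition, then incubated 30-36 h at 37C. ONE-Glo luminescence was read; sodium butyrate at 4.5 mM final served as control.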
# Numbers without * were called inactive; ? = inconclusive; · = not tested or not shown; [ ] = another dose, or the depositor's remark. Unless noted, the call rests on the fitted dose curve; in most records, active means well fitted curve in the direction sought with a large enough effect; inconclusive means small, poorly fitted or top-dose-only effect, or another doubt; inactive means no such curve, though single readings can be large; an effect the other way counts as inactive or inconclusive. Potency means the concentration at half of the fitted maximal effect.
SMILES,ELG1 genotox,Rab9 promoter act,FLuc counter,uPA generation,NPC1 promoter act,SMN2 splice up
Cc1cccc(C(=O)N2CCCC(N3CCN(Cc4ccc5c(c4)OCO5)CC3)C2)n1 (stereo not given),1%,7%,0%,9%,-2%,·
COc1ccccc1-c1nn2c(-c3ccco3)nnc2s1,18µM*,?,5.4µM*,·,?,24%
CCc1ccc(/C=C2\SC(=S)N(CCCC(=O)Nc3ccccn3)C2=O)cc1,-1%,-20%,15µM*,8%,-21%,-57%
CC(=O)NN1C(=O)/C(=C\c2ccc(O)cc2)SC1=S,4%,-11%,17µM*,-8%,5%,·
CCCCSc1ccc2nc(-c3ccc(C#N)cc3)cn2c1,4%,?,4.8µM*,-19%,?,?
Clc1ccccc1Nc1nc(-c2ccncc2)nc2ccccc12,-3%,-6%,0%,?,-4%,·
Cc1cccc(-c2cc3c(nn2)-c2ccccc2C3=O)c1,?,3.5µM*,0.76µM*,-2%,2.2µM*,10µM*
Brc1ccc(Nc2nc(-c3cccnc3)cs2)cc1,?,29%,?,-3%,0%,14µM*
COCC(C)n1c(C)cc(C(=O)CSc2ncccn2)c1C (stereo not given),?,4µM*,15µM*,3%,3.2µM*,11µM*
O=c1c2cccc(Cl)c2nc2n1Cc1ccccc1-2,?,2.8µM*,12µM*,-3%,?,·
CCCCNc1nc(C)nc2c1nc(-c1ccccc1)n2CCN1CCCCC1,·,·,·,·,·,-30%
Cc1ccc(Cc2nc3ccccc3nc2SCC(=O)NCc2ccccc2Cl)cc1,·,·,0%,·,·,·
COc1ccc(/C=C/c2nc3ccccc3n2Cc2ccc(OC)c(OC)c2)cc1,2.1µM*,0.79µM*,0.43µM*,?,1.6µM*,·
Cc1cccc(/C=N/NC(=O)c2cc(-c3cccnc3)nc3ccccc23)c1,-4%,-1%,-3%,8%,-7%,15%
COC(=O)c1ccc(NC(=O)CC2C(=O)N(c3ccccc3)C(=O)N2Cc2ccc(F)cc2)cc1 (stereo not given),·,·,-10%,·,·,·
N#C/C(=C\Nc1ccc2c(c1)OCCO2)c1nc2ccccc2[nH]1,-2%,?,15µM*,6%,?,-29%
Cn1c(=O)n(C)c2cc(NS(=O)(=O)c3ccc(Cl)cc3)c(NCc3ccccc3)cc21,·,·,15µM*,·,·,7%
CC(C)(C)OC(=O)N1CCC(c2c(C(=O)NCc3ccc4c(c3)OCO4)cnn2-c2ccccc2Cl)CC1,·,·,5%,·,·,·
Oc1cccc(/C=N/Nc2nn3cnnc3c3ccccc23)c1,-3%,9%,8.5µM*,?,15%,·
COc1ccc(CN2C(=O)c3ccccc3C2=O)cc1,4%,5%,8%,0%,3%,·
C=CCn1c(-c2ccc(OC)cc2)csc1=Nc1c(C)n(C)n(-c2ccccc2)c1=O,-16%,0%,2%,1%,1%,-19%
COC(=O)CSc1nc(N)c2c3c(sc2n1)CCCC3,13%,5%,9.5µM*,-2%,1%,·
Cc1ccc(-n2nnc(C(=O)Nc3cc(F)ccc3F)c2C)cc1F,·,·,1%,·,·,·
COc1cccc(CNC(=O)CC(c2ccc(F)cc2)N2Cc3ccccc3C2=O)c1 (stereo not given),·,·,1%,·,·,·
CCc1ccc(/C(C)=N/NC(=O)c2c[nH]c3ccccc23)s1,1%,17%,?,-6%,16%,·
SMILES,ELG1 genotox,Rab9 promoter act,FLuc counter,uPA generation,NPC1 promoter act,SMN2 splice up
C(/CCc1ccccc1)=N\Nc1nc2ccccc2[nH]1,?,22%,2.1µM*,-13%,14%,9%
CC(=O)c1ccc(N(CC(=O)NC2CCS(=O)(=O)C2)S(=O)(=O)c2ccc(Cl)cc2)cc1 (stereo not given),0%,-4%,-3%,6%,2%,·
Cc1cccc(NC(=O)NCc2ccc3c(c2)cc(C)n3C)c1,?,-4%,-3%,3%,4%,2%
Cc1ccccc1C(=O)NCC(=O)N1CCN(c2ccccn2)CC1,3%,·,·,2%,·,·
O=C1C(=O)N(C2CCN(C(=O)c3ccc(Cl)cc3)CC2)CCN1Cc1ccc(F)cc1,·,·,4%,·,·,·
COc1ccccc1CNS(=O)(=O)c1ccc(-c2cnc(C3CC3)o2)cc1,3%,-20%,2%,0.28µM*,-30%,·
Cc1ccc(-c2cc(NC(=O)c3ccccc3[N+](=O)[O-])n[nH]2)cc1,3%,4%,?,-4%,2%,·
CC(=O)Nc1cccc(NC(=O)c2oc3ccccc3c2C)c1,?,3.5µM*,6µM*,·,3.2µM*,11µM*
COc1cc(C(=O)NCC(=O)N2CCN(S(=O)(=O)c3cc(C)ccc3C)CC2)cc(OC)c1OC,-7%,-7%,4%,2.2µM*,-30%,·
COc1cc2cnc(CCO[C@H]3CCCCO3)cc2cc1OC,1%,·,·,-11%,·,·
c1ccc(SCc2nc3ccccc3[nH]2)cc1,?,2.2µM*,12µM*,·,2.5µM*,?
COc1ccc(N2CCN(c3cnc4ccccc4n3)CC2)cc1,?,?,13µM*,-2%,?,?
Cc1ccc(-c2cc(C(=O)Nc3ccc4c(c3)OCCO4)c3ccccc3n2)cc1,9%,19%,9.5µM*,3%,16%,11µM*
Cn1cccc1-c1cc(C(=O)N/N=C/c2ccc(F)cc2)[nH]n1,9%,-6%,-12%,1%,0%,·
CCC(CC)C(=O)N1CCc2cc(OC)c(OC)cc2C1COc1ccc(C(=O)OC)cc1 (stereo not given),·,·,-3%,·,·,·
Cn1c(/C=N/c2nc3ccccc3[nH]2)nc2ccccc21,-1%,0%,2%[2.3 µM],-9%,0%,24%
O=c1cc(NS(=O)(=O)c2ccccc2)nc(SCc2ccc(Cl)cc2)[nH]1,23µM*,-8%,-1%,23%,-1%,-1%
CC1=NN(C(N)=S)C(=O)C1N=Nc1cccc(C(=O)O)c1 (stereo not given),2%,2.5µM*,4.8µM*,-3%,?,·
COc1ccc(CNc2nc3c(-c4ccc(C)cc4)nnn3c3ccccc23)cc1,·,·,3%,·,·,27%
O=C(NC1CCCCCCC1)c1cccc(Cl)c1,?,?,15µM*,1%,?,·
COc1ccc(NC(=O)N2CC3(CCN(C(=O)c4cccc(F)c4)CC3)C2)cc1,·,·,·,·,·,-6%
COc1ccccc1-c1cc2nc(C)c(CCC(=O)NCCc3cccc(C)c3)c(C)n2n1,·,·,-17%,·,·,9%
O=C(NCC(O)c1ccccc1)c1ccccc1 (stereo not given),?,4µM*,21µM*,-4%,2.8µM*,·

# Assay outcomes as filed in PubChem.
